# ChEMBL document CHEMBL4513216, “Probing the Open Global Health Chemical Diversity Library for Multistage-Active Starting Points for Next-Generation Antimalarials” (ACS Infect Dis, 2020)
# Among all 69,000 compounds or so, about 8,600 (12%) showed an effect of 50% or more. Many of the other results were omitted from the sample, so strong results are more common in it than they were.
# Test system: Plasmodium berghei
# Assay: Screen against P. berghei liver stage (PbLuc), transformed with Luciferase, at 10uM
# Format: functional, HepG2
# Conditions: tested at 10 uM
row,Structure (SMILES),INHIBITION [%]
1,COc1c(CNCc2ccc(OCC(N)=O)cc2)c(C)nn1C,35.9
2,Cc1ccc(OCC(C)NS(=O)(=O)N(C)C)cc1 (stereo not drawn),51.5
3,Cc1cccc2c1OCCC2NCc1c(C(C)C)nn(C)c1N(C)C (stereo not drawn),-41.2
4,CN(c1ccncn1)C1CC2(CCN(C(=O)c3cccs3)C2)C1 (stereo not drawn),42.1
5,COCCOc1ncccc1C(=O)N1CCCC(n2ccnc2C)C1 (stereo not drawn),-19.9
6,CS(=O)(=O)CCNC1CCCN(Cc2noc(C3CC3)n2)C1 (stereo not drawn),40.4
7,COCCN(Cc1sccc1C)Cc1nccn1CCOC,16.9
8,Cc1cccc(C)c1OCCCN1CCN(CC2CCCO2)CC1 (stereo not drawn),67.1
9,CCS(=O)(=O)N1CCC(NC(=O)c2cc3ccccc3cc2O)CC1,80.55
10,CC(C)c1nccn1C1CCCN(C(=O)c2ccnc(N(C)C)c2)C1 (stereo not drawn),42.9
11,COc1cc(N2CC3(CCN(S(C)(=O)=O)C3)C2)ncn1,-21.7
12,Cc1nn(C)c(Cl)c1C1CCCN1CC(=O)NC1CCCC1 (stereo not drawn),53
13,COc1c(CNC(c2ccccc2)c2nccn2C)c(C)nn1C (stereo not drawn),39.4
14,Cc1ccccc1C(C(=O)NCCSC(F)(F)F)N(C)C (stereo not drawn),-33.8
15,CC(NC(=O)c1nc(=O)[nH][nH]1)c1ccc(OCC2CC2)c(F)c1 (stereo not drawn),5.53
16,CC(C)(CO)Nc1cc(-c2ccccc2)ncn1,29.3
17,CCc1cccc(N2CCC(NC(=O)c3ccoc3C)CC2)c1,70.8
18,CCC(NC(=O)C1CCN(S(C)(=O)=O)CC1)c1ccc(OC)cc1 (stereo not drawn),73.6
19,O=C(c1cc2c(s1)CCCC2)N1CCCC1Cn1cccn1 (stereo not drawn),0.411
20,COCCC(=O)N1Cc2ccccc2OC2(CCOCC2)C1,26.05
21,NC(=O)C1CN(C(=O)c2ccc(F)cc2)CCN1CCc1ccccc1 (stereo not drawn),22
22,Cc1ccc(C2CCCN2S(=O)(=O)N(C)CCc2ccccn2)o1 (stereo not drawn),-17.35
23,CCC1CCCN(S(=O)(=O)c2cnc3onc(C)c3c2)C1 (stereo not drawn),9
24,CC(=O)c1cccc(NC(=O)NCCc2nnc[nH]2)c1,66.5
25,CCC(C(=O)NCc1cc(N2CCOCC2)ncn1)n1cccn1 (stereo not drawn),36.7
26,O=S(=O)(NCc1ccccc1)N1CCN(c2ncccn2)CC1,31

row,Structure (SMILES),INHIBITION [%]
1,CCN1CCn2c(C)cnc2C12CCN(C(=O)COC)CC2,-6.05
2,CS(=O)(=O)N1CCC(C(=O)NC(Cc2ccsc2)c2cccnc2)CC1 (stereo not drawn),47.1
3,c1cc(CN2CCc3c(nnn3CC3CC3)C2COCC2CC2)co1 (stereo not drawn),27.4
4,CC(c1nc(C2CC2)no1)N1CCc2c(ncn2C)C1 (stereo not drawn),56
5,Cc1nc(Nc2nccs2)cc(C2CCCN2C2CCOCC2)n1 (stereo not drawn),52.3
6,CCCc1n[nH]c(C2CN(C(=O)c3cccc4cn[nH]c34)CCO2)n1 (stereo not drawn),-11.9
7,Cc1ncc(CN)c(-c2cn(C)c3ccccc23)n1,9.05
8,Cc1nc(CN(C)C2CCN(Cc3nc(C4CC4)no3)C2)no1 (stereo not drawn),40.9
9,c1cnc2c(c1)cc([C@@H]1CCCO1)n2CCN1CCOCC1,0.301
10,Cc1n[nH]c(CN2CCN(Cc3ccccc3)[C@@H]3CS(=O)(=O)C[C@@H]32)n1,18.9
11,CC(=O)NCC(=O)N1CCC(C2CCN(Cc3ccc(Cl)cc3)C2)CC1 (stereo not drawn),26.9
12,CCNc1ccnc(NC2CCN(CC(N)=O)CC2)n1,-9.92
13,CC(=O)N1CCCN(C(=O)NCCOc2ccc3c(c2)OCO3)CC1,-31.8
14,CNC(=O)c1cc(C)ccc1NCc1cn2cc(C)ccc2n1,29.6
15,CN(C)c1cccc(C(=O)NCC2(O)CCOCC2)c1,58.3
16,N#Cc1ccccc1CN1C[C@H]2CC[C@@H](C1)N(CC1CC1)C2=O,25.1
17,COc1ccccc1N1CCN(C(=O)Cn2nccc2C)CC1(C)C,-56.6
18,CSCCC(=O)N[C@H]1CC[C@H](Nc2nccc(-c3ccncc3)n2)C1,0.923
19,Cc1ccnc(CC(C)N(C)Cc2ccc3c(c2)OCCO3)c1 (stereo not drawn),8.11
20,c1cncc(COC[C@H]2CC[C@H]3[C@H](CCN3Cc3cccs3)O2)c1,31.8
21,O=C(O)[C@@H]1CN(C(=O)CSCCN2CCCC2)C[C@H]1c1ccccc1,39.3
22,CC(=O)N[C@@H]1CN(C2CCN(c3cccc(C)c3C)CC2)C[C@H]1C(C)C,66.1
23,CSc1nnc(CC2CCN(C(=O)COc3cccnc3)CC2)n1C,73
24,CSc1ccccc1NC(=O)N1C[C@@H](N(C)C)[C@H](c2ccc(C)cc2)C1,-5.38
25,Cc1nc(C)n(CC2CCCN(CCCOc3ccc(F)cc3)C2)n1 (stereo not drawn),40.2
26,CC(=O)NCC1(COc2cnccn2)C[C@@H](O)[C@@H](O)C1 (stereo partly drawn),-3.52

row,Structure (SMILES),INHIBITION [%]
1,CN1CC=C(c2noc(CCC(=O)N3CCc4ccccc4C3)n2)CC1,77.2
2,CS(=O)(=O)c1ccc(NC(=O)CSc2ccc3c(c2)CCC3)cn1,53.4
3,Cc1cnn(CCNCc2csc(-c3ncccn3)n2)c1,27.95
4,C=C(C)COc1cccc(C(=O)N2CCC3(CC2)CN(C)CCN3C)c1,46.1
5,Cc1nc(C)c(C(=O)N2CCc3[nH]nc(COc4ccccc4)c3C2)s1,49.5
6,CCOCC1c2c(ncn2C)CCN1C(=O)c1ccoc1 (stereo not drawn),-3.17
7,COc1cccc(CCC2CCCN(C(C)=O)C2)c1 (stereo not drawn),-10.9
8,CC(C)OC[C@H]1CCC[C@]12CN(S(=O)(=O)c1cccs1)CCO2,45.2
9,CCN(Cc1cccc2c1OCO2)C(=O)NCc1ccccn1,-27.8
10,O=C(C1CC1)N1CCN2C[C@H](c3ccccc3)[C@@H](CO)[C@H]2C1,51
11,O=C(c1cnc(-c2cnccn2)s1)N1CCCC1Cn1cccn1 (stereo not drawn),-21.5
12,COCCN1CCC(NC(=O)C(C)C)CC1,-34.4
13,Cc1csc2c(C3CCN(CCCOc4ccccc4)CC3)nc(C)n12,46.7
14,Cc1cccc(OC2CN(C(=O)C3CC(=O)N(C4CC4)C3)C2)c1 (stereo not drawn),31.4
15,O=C1NCc2ccccc2CC12CCN(Cc1c(F)cccc1Cl)C2 (stereo not drawn),-9.73
16,Cc1nn(CCO)cc1CN1CCCC1c1nc2c(C)cccc2[nH]1 (stereo not drawn),71.1
17,CN(Cc1nnc(-c2cccs2)o1)C(C(N)=O)c1cccc(F)c1 (stereo not drawn),-15.3
18,CN(C)C(=O)N1CCN(CCCc2ccccc2)[C@H]2CS(=O)(=O)C[C@H]21,-11.5
19,CNC(=O)CN1CCC(NC2CSCCc3ccccc32)CC1 (stereo not drawn),-18.9
20,Cc1ccc(OCC(C)NC(=O)CN(C)c2ccc(C#N)cn2)cc1 (stereo not drawn),8.38
21,CCOC(=O)N1[C@@H](c2ccco2)[C@@H](CO)C[C@]12CCCCNC2=O,1.04
22,O=C(NC[C@H]1OC[C@@H]2CN(Cc3ccco3)CC[C@@H]21)c1cscn1,-72
23,Cc1n[nH]c(C)c1C1COCCN1C(=O)c1cccc(F)c1F (stereo not drawn),-0.25
24,OCC1CCCN(c2ncnc3c2Cc2ccccc2OC3)C1 (stereo not drawn),32.1
25,CC(=O)c1cc(CC(=O)NCc2ccc(F)cc2)cs1,-38.2
26,CCOC(C)c1nccn1CC(=O)Nc1cc(C)on1 (stereo not drawn),15.4

row,Structure (SMILES),INHIBITION [%]
1,COCC(O)CN1CCC(=O)N(Cc2ccco2)Cc2ccccc21 (stereo not drawn),24.5
2,O=C(NCC(=O)N1CCCCC1)c1ccoc1,17.3
3,CCn1c(C(=O)N2CCN(CC(C)O)CC2)cc2ccccc21 (stereo not drawn),35.7
4,COc1cccc(CN2C[C@@H]3COC[C@]3(COCc3ccccn3)C2)c1,53.2
5,O=C(CCC1CCCN(S(=O)(=O)C2CC2)C1)Nc1ccc(Cl)cc1 (stereo not drawn),28
6,c1cncc(CN2CCCC3(COCCN(c4cncnc4)C3)C2)c1 (stereo not drawn),3.11
7,CC(c1nc(C2CC2)no1)N1CCN(Cc2ccccc2)CC1 (stereo not drawn),27.4
8,CCC(=O)Nc1ccc(OCC(=O)N(C)C(C)c2ccon2)cc1 (stereo not drawn),10.7
9,O=C(c1cncs1)N1CCCC1c1ccn[nH]1 (stereo not drawn),-28.6
10,CC(NC(=O)CSCC(N)=O)c1ccccc1Oc1ccccc1 (stereo not drawn),71.4
11,CCC(=O)Nc1ccc2c(ccn2CC(=O)N(CC)CC)c1,8.4
12,Cc1ncncc1C(=O)N1CCC(O)(CN(C)Cc2ccc(F)cc2)C1 (stereo not drawn),6.32
13,COc1cc(N2CCC3(CCN(Cc4cccnc4)C3=O)C2)ncn1 (stereo not drawn),91
14,CC(=O)c1ccc(OCC(=O)NS(=O)(=O)c2ccc(Cl)s2)cc1,36.8
15,CCCc1n[nH]c(C2CN(C(=O)c3ccc4c(c3)COC4)CCO2)n1 (stereo not drawn),15.5
16,O=C(NCCNS(=O)(=O)c1cccc(Cl)c1)C1CCCO1 (stereo not drawn),38.9
17,Cc1cc(C(F)(F)F)nc(CNc2nc(C)nc3c2cnn3C)n1,19.4
18,O=S(=O)(CCCN1CCc2c(ncn2C2CC2)C1)c1ccccc1,-27.5
19,CN1CCN(c2ccccc2NC(=O)c2ccco2)CC1,50.4
20,CN(Cc1cccc(C(N)=O)c1)Cc1nc2c(cnn2C)c(=O)[nH]1,-29.7
21,COCCCC1CCCCN1S(=O)(=O)c1cccc(C#N)c1 (stereo not drawn),-41.8
22,Cc1cc2c(=O)n3c(nc2s1)CCN(C(=O)c1ccncc1)CC3,19.9
23,CCS(=O)(=O)CCNCc1cc(O)c2cc(C)cc(C)c2n1,45.8
24,CCN1Cc2c(C(=O)NC(C)C)ncn2-c2ccccc2S1(=O)=O,31.1
25,CC(c1nc(C(C)(C)C)no1)N1CCN(Cc2ccc(C#N)cc2)CC1 (stereo not drawn),-4.94
